Source: PubChem BioAssay
Shown are actives, neighbours in structure and some others; about 5.7% of the full set was active somewhere.
ssDAF12 agonist: activates DAF-12 receptor from parasite S. stercoralis; HEK293 ssDAF-12/GRIP1 lit1-tk-luc reporter, luminescence; % of 3 µM dafachronic acid response; activation, % at 6.8 µM; 1% of 370,000 active;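 active means activation above the mean over all tested compounds plus 3 SD, cut at about 0.9% in these data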
AHR activator: human AHR activation. P35869. AHR-responsive luciferase reporter cells, luminescence. activation, % at 5 µM. 2.5% of 320,000 active. AID 2796; in the data active means activation above about 47%
DAX1 inh-1: blocks DAX1 repression of SF-1 activated StAR promoter; HEK293T StAR-luciferase reporter, SF-1/DAX-1 repression relief; inhibition, % at 6.8 µM; 1.1% of 370,000 active;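 active means inhibition above the mean over all tested compounds plus 3 SD, cut at about 3.6% in these data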;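 further: higher inhibition means more luminescence from relief of DAX-1 repression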
hgDAF12 agonist: agonists of H. glycines DAF-12 nuclear receptor; HEK293 GAL4-hgDAF12 UAS-luciferase reporter, agonist luminescence; normalized to butyrate control; activation, % at 6.8 µM; 1.8% of 370,000 active; AID 687014;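 active means activation above a cutoff set at the mean of all screened compounds plus 3 SD, cut at about 10% in these data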
hcDAF-12 act: H. contortus DAF-12 activation, primary screen. HEK293 hcDAF-12 lit1-tk-luc reporter, luminescence; 0% DMSO, 100% Δ7-dafachronic acid. activation, % at 6.8 µM. 1.4% of 370,000 active;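 active means activation above the mean of all tested compounds plus 3 SD, cut at about 5.5% in these data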
DAX1 inh-2: NR0B1 (DAX1) inhibition; HEK293 Gal4-DAX1 luciferase reporter, luminescence; P51843; 0.99% of 340,000 active; inhibition, % at 6.75 µM; AID 504766;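 active means inhibition above the mean over all tested compounds plus 3 SD, cut at about 4.2% in these data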;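 further: inhibition shows as a rise in luminescence from relieved DAX1 repression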
Target sequence (P51843 207-470 limits assumed): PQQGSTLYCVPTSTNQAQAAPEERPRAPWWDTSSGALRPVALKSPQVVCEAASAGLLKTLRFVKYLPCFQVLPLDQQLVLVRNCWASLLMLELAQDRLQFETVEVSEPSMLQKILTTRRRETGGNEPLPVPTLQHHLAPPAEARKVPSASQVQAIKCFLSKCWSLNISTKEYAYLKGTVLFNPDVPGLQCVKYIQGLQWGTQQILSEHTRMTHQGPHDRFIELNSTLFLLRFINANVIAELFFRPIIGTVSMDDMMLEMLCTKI
Of the large screens only hits and unclear results are named; the others gave an inactive call.

CCc1c(-c2ccccc2)nc2ccccc2c1C(=O)N1CCC2(CC1)OCCO2	none
O=c1c([N+](=O)[O-])cn(O)cc1[N+](=O)[O-]	DAX1 inh-2 4.4 (no result: AHR activator)
O=[N+]([O-])c1ccc(N2CCNCC2)cc1NCc1ccco1	AHR activator 71
CCOC(=O)[C@]12Cc3cc(C)ccc3[C@H]1N(C(C)C)C(=O)c1ccccc12	DAX1 inh-1 4.2 (no result: AHR activator, DAX1 inh-2)
COCCN1C(=O)NC(=O)/C(=C\c2ccc(F)cc2)C1=O	none
O=P(Nc1c(Cl)cccc1Cl)(c1ccccc1)c1nc2c(s1)CCCC2 (stereo not given)	none (no result: ssDAF12 agonist, DAX1 inh-1, hgDAF12 agonist, hcDAF-12 act)
CCCCn1c(O)c(/C=C2/C=CC=N2)c(=O)[nH]c1=O	DAX1 inh-2 5.4
CN(C)c1ccc(/C=C2\C(=O)NC(=O)N(CCc3ccc(F)cc3)C2=O)cc1	DAX1 inh-2 5.5
CC(N)Cc1c[nH]c2ccc(Cl)cc12 (stereo not given)	none
COC(=O)c1ccc(CN2CCSC2=N)cc1	none
CCOC(=O)[C@]12Cc3cc(OC)ccc3[C@H]1N(C1CCCCC1)C(=O)c1cc(OC)ccc12	none (no result: AHR activator, DAX1 inh-2)
O=C(Nc1ccc(Cl)cc1)Nc1nccs1	hgDAF12 agonist 11
CSc1nc(Cl)c(Br)c(N2CC2)n1	DAX1 inh-2 4.6 (no result: AHR activator)
CCOC(=O)c1c(C)n(Cc2ccccc2)c2ccc(OCC(O)Cn3nc(C)cc3C)cc12 (stereo not given)	AHR activator 55
Nc1c(C(=O)NCCCc2ccccc2)c2nc3ccccc3nc2n1Cc1cccs1	ssDAF12 agonist 2.3
O=c1[nH]c(=S)[nH]c(O)c1/C=C1/C=c2ccccc2=N1	hcDAF-12 act 5.8
COC(=O)C1=C(c2ccccc2OCc2ccccc2)C[C@@H]2CC[C@H]1N2C(=O)NCc1ccc(OC)c(OC)c1	none
Cc1ccccc1NC(=S)NC(NC(=O)CF)C(Cl)(Cl)Cl (stereo not given)	DAX1 inh-2 5.6
Cc1ccc(/C=C2\C(=O)NC(=S)N(c3ccc(F)cc3)C2=O)s1	DAX1 inh-1 4.0
COc1cc2nc(CN3CC=C(c4ccccc4)CC3)[nH]c(=O)c2cc1OC	DAX1 inh-2 6.0
CCC(=NCCCn1ccnc1)c1c(O)n(Cc2ccccc2)c(=O)[nH]c1=O	AHR activator 48
CCC12CCN(CC3(O)CC3)C(Cc3ccc(O)cc31)C2(C)C (stereo not given)	none (no result: AHR activator, DAX1 inh-2)
Cc1ccc(/C=C2\C(=O)NC(=S)N(c3ccccc3F)C2=O)s1	none
COC(=O)c1c(C)[nH]c(C(=O)C(Cc2ccccc2)N(C)C)c1C (stereo not given)	hcDAF-12 act 6.4
COc1c(C)cc(C(=O)C2CCCN(C3CCOCC3)C2)cc1C (stereo not given)	none
CCN(CC)C(=O)c1ccc(NC(=O)CN2CCc3cc(OC)c(OC)cc3C2)cc1	none
CC(=O)OC1C(=O)OCC23CCC4(C)OC4C2OC2CC(OC(=O)C=CC=CC(=O)OCCC1C)C3(C)C21CO1 (stereo not given)	none (no result: AHR activator)
COc1ccc(CC(C)NCCC(c2ccccc2)c2ccccc2)cc1 (stereo not given)	none
N#CC1=C(N)Oc2c(c(=O)sc3ccccc23)C1c1cccnc1 (stereo not given)	DAX1 inh-1 4.1
CCC(c1ccc(C)cc1)N1C(=O)C2C3CCC(O3)C2C1=O (stereo not given)	none
CNc1cc(N2CCNCC2)ccc1[N+](=O)[O-]	none
CC1CN(CC(=O)c2ccccc2Cl)CC(C)O1 (stereo not given)	none
NC(N)=N/N=C/c1cn(-c2ccccc2)nc1-c1cccs1	AHR activator 50
CCN(CC)P(c1n(C)cc[n+]1C)N(CC)CC	DAX1 inh-2 6.2
COc1ccc(-c2nn(CCC#N)cc2C(=O)Nc2ccccc2Br)cc1	none
Nc1ccc(Cl)c(Cl)c1	ssDAF12 agonist 1.1 (no result: AHR activator)
CCn1c(=O)cc(OCC(=O)N2CCC3(CC2)OCCO3)c2ccccc21	DAX1 inh-2 4.4
Clc1ccc2[nH]c3c(c2c1)CCNC3	ssDAF12 agonist 0.9
CCOc1cc2c(cc1OCC)-n1cccc1C(c1ccccc1F)NC2 (stereo not given)	none
O=C(Nc1nccs1)C(Cl)(Cl)Cl	none
C[C@H](Cc1ccc(OCC(=O)O)cc1)NC[C@H](O)c1cccc(Cl)c1	none (no result: AHR activator, DAX1 inh-2)
O=C1NC(=S)N(c2ccc(Br)cc2)C(=O)/C1=C/N1CCN(C(=O)c2ccco2)CC1	DAX1 inh-2 4.7
N#CC1=C(N)Oc2c(c(=O)oc3ccccc23)C1c1ccncc1 (stereo not given)	none
COc1cc2c(cc1OC)C13CCN4CC5=CCOC(CC(=O)O)C(C5CC41)C3N2 (stereo not given)	DAX1 inh-2 5.7 (no result: AHR activator)
Oc1ccc(Cl)c(Cl)c1Cl	none
CCCc1cc(=O)oc2cc(OCC(=O)N3CCC(C(=O)O)(c4ccccc4)CC3)ccc12	none
Cc1ccc(N2C(=O)/C(=C/N3CCN(C(=O)c4ccco4)CC3)C(=O)NC2=S)cc1C	none
COC(=O)C1C(OC(=O)c2ccccc2)CC2CCC1[N+]2(C)C (stereo not given)	none (no result: AHR activator, DAX1 inh-2)
CCCc1cc(=O)oc2cc(OCC(=O)N3C[C@H]4C[C@@H](C3)c3cccc(=O)n3C4)ccc12	none
N[C@@H](Cc1c[nH]c2ccccc12)c1nnc(SCc2ccc(F)cc2)o1	none (no result: AHR activator)
N[C@@H](Cc1c[nH]c2ccccc12)c1nnc(SCc2ccccc2)o1	AHR activator 74
O=c1[nH]c(=O)n(-c2ccc(Br)cc2)c(O)c1C=NCCN1CCCCC1	DAX1 inh-2 6.4
COc1ccc2cc(C(=O)C3CCCN(C4CCOCC4)C3)ccc2c1 (stereo not given)	DAX1 inh-1 4.4
COc1cc(C(=O)N2C[C@H]3C[C@@H](C2)c2cccc(=O)n2C3)cc(OC)c1OC	DAX1 inh-2 4.9
CC1CCN(CC(=O)c2ccccc2Cl)CC1	hgDAF12 agonist 11
Cc1cccc(-n2c(O)c(C=NCCN3CCCCC3)c(=O)[nH]c2=O)c1	none
COc1ccc(-c2nn(CCC#N)cc2C(=O)Nc2ccccc2Br)cc1[N+](=O)[O-]	DAX1 inh-2 4.9
CCOC(=O)[C@]12Cc3ccccc3[C@H]1N(C)C(=O)c1cc(OC)ccc12	DAX1 inh-1 3.7 (no result: AHR activator, DAX1 inh-2)
COCCNC(=O)CN1C(=O)CN=C(c2ccccc2)c2ccccc21	DAX1 inh-2 4.5
CN1CCN(c2ccc([N+](=O)[O-])c(NCc3ccco3)c2)CC1	AHR activator 63
CCc1nnc(NS(=O)(=O)c2ccc(N=Cc3c(O)n(-c4ccc(Cl)cc4)c(=O)[nH]c3=O)cc2)s1	none
COc1cc2c(c(OC)c1OC)-c1ccc(O)c(=O)cc1[C@@H](N)CC2	none
O=c1c2ccccc2nc(-c2cccs2)n1-c1ccccc1	none
O=C(/C=C/C=C/c1ccccc1)CC1(O)C(=O)Nc2ccccc21 (stereo not given)	none
c1cncc(-c2ccc3n2Cc2cnnn2-c2ccccc2-3)c1	none (no result: AHR activator, DAX1 inh-2)
